This is part of a sample that, as a whole, favours compounds with a hit. Of some 79,000 tested, about 15% had one in any assay. Values without a mark were called inactive. Activity calls are given as the source filed them. Cut-off read from the data, not from the text of the source: active = growth inhibition above about 70%; inactive = the rest.
Columns and labels:
[1] = NCI Yeast Anticancer Drug Screen. Data for the rad50 strain (AID 155);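 note: 0% = growth of vehicle-only cultures of the same strain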; settings: S. cerevisiae rad50 strain growth inhibition; at 50.0 µM; hits give high values
Outline: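 Readout: growth inhibition relative to vehicle-treated cultures. Compound exposure was carried out in a genetically defined yeast strain deficient in DNA damage repair.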

[2] = NCI Yeast Anticancer Drug Screen. Data for the mec2-1 strain (AID 157); settings: S. cerevisiae mec2-1 strain, at 50.0 µM, hits give high values
Outline: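 Using mec2-1 yeast: add compound, measure growth, express inhibition versus vehicle-treated cultures.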

[3] = NCI Yeast Anticancer Drug Screen. Data for the sgs1 mgt1 strain (AID 161);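 note: 0% = growth of cultures given vehicle only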; settings: S. cerevisiae sgs1 mgt1 strain, at 50.0 µM, hits give high values
Outline: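 Growth of a repair-deficient yeast mutant was monitored after compound treatment and expressed as inhibition relative to vehicle-treated cultures.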

[4] = NCI Yeast Anticancer Drug Screen. Data for the cln2 rad14 strain (AID 165);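 note: 0% = growth equal to vehicle treated cultures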; settings: S. cerevisiae cln2 rad14 strain, at 50.0 µM, hits give high values
Outline: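 Yeast strain cln2 rad14, bearing defects in cell cycle control and DNA repair, serves as the test system; values reflect growth inhibition compared with vehicle.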

[5] = NCI Yeast Anticancer Drug Screen. Data for the bub3 strain (AID 167); settings: S. cerevisiae bub3 mutant strain, at 50.0 µM, hits give high values
Outline: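 Readout: yeast growth inhibition, expressed relative to vehicle-only wells. The test organism is a mutant strain from a panel with lesions in DNA repair or checkpoint genes.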

[6] = NCI Yeast Anticancer Drug Screen. Data for the mlh1 rad18 strain (AID 175); settings: S. cerevisiae mlh1 rad18 strain growth inhibition; at 50.0 µM; hits give high values
Outline: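 Steps: expose repair-defective yeast to compound; measure growth; express inhibition against vehicle-treated controls.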

SMILES | growth inhibition [1] | growth inhibition [2] | growth inhibition [3] | growth inhibition [4] | growth inhibition [5] | growth inhibition [6]
Nc1cnccn1 | 1.55% | 4.1% | 0.75% | -4.3% | 9.3% | -10.6%
S=C1NC(/C=C/c2ccccc2)Nc2ccccc21 (stereo unspecified) | 62.2% | 79.1% (active) | 73% (active) | 81.8% (active) | 27.6% | 88.2% (active)
CCOC(=O)C(NC(=O)CC(C)C)(N1CCN(c2cc3c(cc2F)c(=O)c(C(=O)O)cn3C2CC2)CC1)C(F)(F)F (stereo unspecified) | -5.8% | -26.3% | -0.2% | 12.5% | -24.9% | -17.9%
CC(=O)OC1C(O)C(C)OC(OC2C(C)OC(OC(=O)[C@@H]3CC[C@@H]4[C@H](C3)OC3(C[C@@H](OC(=O)/C=C/c5ccccc5)[C@@H](C)CO3)[C@@]43CO3)C(O)C2OC(C)=O)C1O (stereo partly specified) | 91% (active) | 93.4% (active) | 92.2% (active) | 90.1% (active) | 91.1% (active) | 91.8% (active)
CC1(C)OC[C@@H](O)[C@H](Br)CO1 | -14.7% | -36% | -20.9% | -3.95% | -32.9% | -28.1%
O=C(N/N=C\c1cccnc1)Nc1ccc(N=Nc2ccccc2)cc1 | 12% | 12.5% | -1.9% | -9.2% | 11.9% | 23.1%
O=c1[nH]c(=O)c2nc3cc(-c4ccc5nc6[nH]c(=O)[nH]c(=O)c6nc5c4)ccc3nc2[nH]1 | 14.2% | 12.1% | 12.4% | 54% | 2.65% | 7%
COc1ccc2nccc(C)c2c1 | -13% | 16.9% | -0.9% | -0.9% | 1.5% | -0.25%
CC(C)COC(=O)c1ccc(NC(=O)CN2CC(C)OC(C)C2)cc1 (stereo unspecified) | 43.8% | -10.4% | 61.9% | 56.5% | 7.95% | 47%
CCn1c(C)[n+](CCCOS(=O)(=O)[O-])c2ccccc21 | 2.6% | -19.1% | -14.4% | 4.1% | 4.6% | -6.05%
c1ccc(CNC(c2ccccc2)C(NCc2ccccc2)c2ccccc2)cc1 (stereo unspecified) | -7.35% | -0.75% | -14.3% | -38.4% | 6.15% | 10.2%
CC(=O)OC1C(O[C@H]2CC[C@]34O[C@]35CC[C@]3(C)C(C6(C)CC[C@@H](C(C)(C)O)O6)[C@@H](O)CC3(C)[C@@H]5CC(OC3OC(CO)C(O)C(O)C3O)C4C2(C)C)OCC(O)C1O (stereo partly specified) | -8.4% | -21.6% | 2.7% | 1.85% | 0.7% | 6.35%
CCCCN(CCCC)CC(CC)N(CCCC)CCCC (stereo unspecified) | -8.4% | 1.8% | -5.7% | -38.6% | 10.8% | 7.35%
CC1(CO)COC(c2ccccc2)=N1 (stereo unspecified) | 4.65% | 2.85% | 4.55% | -8.9% | -1.3% | 0.75%
CN(/N=C\c1ccccc1)C(c1ccccc1)N(C)/N=C/c1ccccc1 (stereo unspecified) | -6.45% | -8.3% | 15.2% | -11.7% | -17.3% | -2.8%
O=C(NC(=O)c1ccccc1)OC(c1ccccc1)C1CO1 (stereo unspecified) | -0.7% | 9.65% | 11.4% | 8.55% | -34.1% | 18.8%
CC1=CC(=O)N2CCN=C2S1 | -7.05% | -14.9% | 1.65% | -20.6% | -3% | -5.75%
N#CC(NNC(=O)c1ccccc1O)c1ccccc1 (stereo unspecified) | 16.1% | 0.5% | 9.85% | -8.7% | 35.9% | 3.75%

SMILES | growth inhibition [1] | growth inhibition [2] | growth inhibition [3] | growth inhibition [4] | growth inhibition [5] | growth inhibition [6]
Cc1ccccc1Nc1nc2ccccc2nc1NS(=O)(=O)c1ccccc1 | 5.1% | 0% | 5.85% | -0.8% | 18.1% | -58.4%
O=NN(CCCl)C(=O)N[C@H]1CCC[C@@H](O)C1 | 5.85% | -3.35% | -6.2% | -42.9% | -15.2% | 6%
O=C(Nc1ccccc1)c1nccc2ccccc12 | 1.45% | 13% | -6.45% | -17.1% | 9.4% | -3.95%
CCOC(=O)C(C#N)C1CCCC(C)CC1 (stereo unspecified) | 13% | 6.5% | 3.5% | 2.65% | 34.1% | 7.55%
CCCCCCCCCCCCCCCCOP(=O)(O)OP(=O)(O)OCC1OC(n2ccc(N)nc2=O)CC1O (stereo unspecified) | -10.2% | -3.9% | 8.7% | -17.8% | 20.6% | 12.7%
CC(CC[C@@H](O)C(C)(C)O)C1[C@@H](O)CC2(C)C3CC(O)C4C(C)(C)[C@@H](OC5OC(CO)C(O)C(O)C5O)CC[C@@]45C[C@@]35CC[C@]12C (stereo partly specified) | -14.9% | 2.65% | 0.15% | -30.2% | -5.9% | -28.1%
O=S1C=Cc2ccccc21 (stereo unspecified) | 9.8% | 20.6% | 13.1% | 5.8% | -0.7% | 7.1%
Cc1ccc2c(c1)[nH]c(=S)n2/C=C(\c1ccccc1)S(=O)Cc1ccccc1 (stereo unspecified) | -23.7% | -25.6% | -19.9% | 0.3% | -28.1% | -26.2%
CC(=O)NC1c2ccccc2C(C)(C)C12CCC1(CC2)OCCO1 (stereo unspecified) | -33.5% | -17.1% | -4.8% | 0.05% | -3.8% | -40.8%
O=C(Nc1cccc2ccccc12)Oc1cccc2cccnc12 | 98% (active) | 96.9% (active) | 97.5% (active) | 94% (active) | 98.5% (active) | 98% (active)
CCN(C(=O)/C=C/c1ccccc1)C1CCCCC1 | 17.2% | 27.9% | 53.2% | 47.2% | 35.5% | 48.5%
C=CCC1(CO)CCCCC1O (stereo unspecified) | 1.6% | 1.5% | 16.4% | -73.4% | 10.3% | 3.2%
CN1CCC(=C2c3ccccc3CC(O)c3sccc32)CC1 (stereo unspecified) | 24.2% | 5.7% | -16.6% | 3.5% | 9.2% | 39%
O=C(CCCC(=O)Nc1ccc2[nH]c3ccccc3c(=O)c2c1)Nc1ccc2[nH]c3ccccc3c(=O)c2c1 | 12.7% | -8.6% | -0.3% | 20.9% | -3.55% | 2.95%
CCCCCCCCCCCCCCCCCCC1=C(O)C(=O)C=C(OC)C1=O | 18.2% | -6.5% | -3.05% | -2.4% | 4.4% | 8.75%
CCCCCC(=O)OC[n+]1ccc2c(C)c3[nH]c4ccc(OC)cc4c3c(C)c2c1 | 87.8% (active) | 91.8% (active) | 90.2% (active) | 89.3% (active) | 87.1% (active) | 91.5% (active)
Cc1cnc2c(C)ccc([N+](=O)[O-])c2c1NCCCN(C)C | 34.2% | 13.8% | 12.7% | 2.45% | 16.9% | 52%
Cc1ccc(CNC(=O)Nc2c(C)cccc2C)cc1C | 8.8% | 2.55% | 9.75% | -6.3% | 14.4% | 3.45%

Reference: PubChem BioAssay (NCI)
